Assay results as given in PubChem BioAssay (Tox21).
Where “and” joins values, the source holds several entries; their conditions need not be identical. Identical values can stand only once. Inconclusive results are not listed. Entries that show only a call come without a potency. Calls of active or inactive are those of the source. The call rests on the fitted dose curve; in most records, active means well fitted curve in the direction sought with a large enough effect in the repeat runs; inconclusive means weak or mixed curves; inactive means no such curve, though single readings can be large; an effect the other way counts as inactive or inconclusive.

Legend:
[1] = qHTS assay to identify small molecule antagonists of the glucocorticoid receptor (GR) signaling pathway - cell viability counter screen (AID 720693); further: nearly all actives have a fitted effect of over 55% in size
[2] = qHTS assay for identifying genotoxic compounds that show differential cytotoxicity against isogenic chicken DT40 cell lines with known DNA damage response pathways - wild type cell line (AID 743012); further: nearly all actives have a fitted effect of over 60% in size
Outline: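 Endpoint: CellTiter-Glo luminescence, 30 min RT. Cells: wild type DT40, 300/well. Exposure: compounds in DMSO, 40 h, 37 C/5% CO2, after ~0.5 h pre-incubation.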

[3] = qHTS assay for identifying genotoxic compounds that show differential cytotoxicity against isogenic chicken DT40 cell lines with known DNA damage response pathways - Rev3 mutant cell line (AID 743014); further: nearly all actives have a fitted effect of over 55% in size
[4] = qHTS assay to identify small molecule antagonists of the androgen receptor (AR) signaling pathway - cell viability counter screen (AID 743033; further: nearly all actives have a fitted effect of over 45% in size)
[5] = qHTS assay for identifying genotoxic compounds that show differential cytotoxicity against isogenic chicken DT40 cell lines with known DNA damage response pathways - Rad54/Ku70 mutant cell line (AID 743015); further: nearly all actives have a fitted effect of over 60% in size
[6] = qHTS assay to identify small molecule antagonists of the androgen receptor (AR) signaling pathway using the MDA cell line - cell viability counter screen (AID 743041; further: nearly all actives have a fitted effect of over 45% in size)
Outline: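 In this qHTS counter assay, fluorescence intensity after CellTiter-Fluor addition indicated viability of MDA-kb2 AR-luc cells given compounds and R1881 for 16 h at 37C.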
Potency means the concentration at half of the fitted maximal effect.

| Compound | Potency [1] | Potency [2] | Potency [3] | Potency [4] | Potency [5] | Potency [6] |
| --- | --- | --- | --- | --- | --- | --- |
| CNC(=O)Oc1cccc(N=CN(C)C)c1 | inactive | 54.5 µM (active) | 54.5 µM (active) | inactive | – | – |
| CCCCOC(=O)CCC(=O)OCCCC | inactive | inactive | inactive | inactive | inactive | inactive |
| CCCBr | inactive | inactive | inactive | inactive | inactive | inactive |
| COc1ccc(C(=O)c2c(C)n(CCN3CCOCC3)c3ccccc23)cc1 | inactive | 26.6 µM (active) | 26.6 µM (active) | – | 29.8 µM (active) | inactive |
| CCCCCCCCn1sccc1=O | inactive | 4.87 µM (active) and 454 nM (active) | 2.17 µM (active) and 719 nM (active) | 4.37 µM (active) and 20.4 µM (active) | 3.07 µM (active) and 1.02 µM (active) | 36 µM (active) |
| COc1ccccc1N1CCNCC1 | inactive | inactive | inactive | inactive | inactive | inactive |
| CCCC[N+](CCCC)(CCCC)CCCC | inactive | 4.32 µM (active) | 3.85 µM (active) | inactive | 2.43 µM (active) | inactive |
| OCCSSCCO | inactive | inactive | inactive | – | inactive | inactive |
| O=C1c2ccccc2C(=O)N1SC(Cl)(Cl)Cl | 17.1 µM (active) and 13.8 µM (active) | 603 nM (active) and 154 nM (active) | 67.6 nM (active) and 109 nM (active) | 2.71 µM (active) and 3.09 µM (active) | 135 nM (active) and 154 nM (active) | 21.7 µM (active) |
| CCCCC(CC)CO[N+](=O)[O-] (centres undefined) | inactive | inactive | inactive | inactive | inactive | inactive |
| CC(C)(C#N)C(C)(C)C#N | inactive | inactive | inactive | inactive | inactive | inactive |
| C=C(C)C(=O)OCCCCOC(=O)C(=C)C | inactive | inactive | inactive | inactive | – | – |
| CCOP(=O)(SC(C)CC)N1CCSC1=O (centres undefined) | inactive | inactive | inactive | inactive | inactive | inactive |
| O=C(O)c1cc(I)cc(I)c1I | inactive | inactive | inactive | inactive | inactive | inactive |
| Cc1nc(N(C)C)nc(OC(=O)N(C)C)c1C | inactive | inactive | inactive | inactive | inactive | inactive |
| O=C(O)c1cc(Cl)ccc1Cl | inactive | inactive | inactive | inactive | inactive | inactive |
| CC(C)OC(=O)Cc1ccccc1 | inactive | inactive | inactive | inactive | inactive | inactive |
| CCCCC1C(=O)NC(=O)N(C2CCCCC2)C1=O (centres undefined) | inactive | inactive | inactive | inactive | inactive | inactive |
| O=C1NC(=O)C(=O)C(=O)N1 | inactive | inactive | inactive | inactive | inactive | inactive |

| Compound | Potency [1] | Potency [2] | Potency [3] | Potency [4] | Potency [5] | Potency [6] |
| --- | --- | --- | --- | --- | --- | --- |
| C=CCSSCC=C | inactive | inactive | inactive | inactive | inactive | inactive |
| CCCCC#N | inactive | inactive | inactive | inactive | inactive | inactive |
| CCC(C)Cl (centres undefined) | inactive | inactive | inactive | inactive | inactive | inactive |
| Nc1cc(Cl)cc(C(=O)O)c1Cl | inactive | inactive | inactive | inactive | inactive | inactive |
| C[N+](C)(C)CCOC(=O)C(O)(c1ccccc1)c1ccccc1 | inactive | inactive | inactive | inactive | inactive | inactive |
| CCOC(=O)c1cncn1C(C)c1ccccc1 (centres undefined) | inactive | inactive | inactive | inactive | inactive | inactive |
| CCCC1CCCCN1 (centres undefined) | inactive | inactive | inactive | – | inactive | inactive |
| C=CCN1C[C@H](C)N([C@H](c2ccc(C(=O)N(CC)CC)cc2)c2cccc(OC)c2)C[C@H]1C | inactive | 8.41 µM (active) | 13.3 µM (active) | inactive | 18.8 µM (active) | inactive |
| CCOC(=O)c1cn2nc(OP(=S)(OCC)OCC)cc2nc1C | inactive | 27.3 µM (active) | 48.6 µM (active) | – | 38.6 µM (active) | inactive |
| CCOP(=S)(OCC)SCSc1cc(Cl)ccc1Cl | inactive | inactive | inactive | inactive | inactive | inactive |
| CC(Cc1ccccc1)NCc1ccccc1Cl (centres undefined) | inactive | 18.8 µM (active) | 15 µM (active) | inactive | 18.8 µM (active) | inactive |
| C[C@@H]1C[C@@H]([C@H](O)CC2CC(=O)NC(=O)C2)C(=O)[C@@H](C)C1 | inactive | 59.6 nM (active) and 108 nM (active) | 119 nM (active) and 60.8 nM (active) | 379 nM (active) and 97.2 nM (active) | 133 nM (active) and 121 nM (active) | inactive |
| Nc1ccccc1C(=O)OCCc1ccccc1 | inactive | inactive | inactive | – | inactive | inactive |
| O=C1CC[C@@]2(O)[C@H]3Cc4ccc(O)c5c4[C@@]2(CCN3CC2CC2)[C@H]1O5 | inactive | inactive | inactive | inactive | inactive | inactive |
| C1CCNCC1 | inactive | inactive | inactive | inactive | inactive | inactive |
| O=C(Cc1ccccc1)c1ccccc1 | inactive | inactive | inactive | inactive | inactive | inactive |
| Clc1ccc(Cl)c(Cl)c1 | inactive | inactive | inactive | inactive | inactive | inactive |
| O=C=NC1CCCCC1 | inactive | inactive | inactive | inactive | inactive | inactive |
| CCc1cnc(C2=NC(C)(C(C)C)C(=O)N2)c(C(=O)O)c1 (centres undefined) | inactive | inactive | inactive | inactive | inactive | inactive |
